The other results are listed elsewhere or left out. Values without a mark were called inactive. Activity calls are given as the source filed them. Cut-off read from the data, not from the text of the source: active = inhibition above about 40%; inactive = the rest.

For orientation: inhibition means how much of the control response was suppressed.

The experiment relates to Fam108b (ABHD17B) [Mus musculus]. Description: inhibition of mouse Fam108b by HTS hits, late-stage follow-up, biochemical, gel-based ABPP, soluble recombinant form (AID 588649). The conditions noted are these: fluorophosphonate probe, at 20 µM, hits give high values.
Consider `O=C(Nc1ccc(-c2csc(Nc3cccc(C(F)(F)F)c3)n2)cc1)c1cccc(C(F)(F)F)c1`, for which the inhibition is 85% (active).
With `COc1ccc(/C=C/C(=O)OCC(=O)Nc2cccc(Oc3ccccc3)c2)c(OC)c1`, the inhibition is 90% (active).
In the case of `Oc1c(Cl)cc(Cl)c(Cl)c1Cc1c(O)c(Cl)cc(Cl)c1Cl` it was 65% (active); in that of `Nc1ccc2nc3c(=O)[nH]c(=S)[nH]c3nc2c1`, 0%.
In the case of `Cc1ccc(S(=O)(=O)N=C2C=C(Sc3ncn[nH]3)C(=O)c3ccccc32)cc1` it was 90% (active); in that of `CC[N+](C)(CC)CCC[n+]1c(-c2ccccc2)c2cc(N)ccc2c2ccc(N)cc21`, 25%.
In the case of `O=C(NNc1c2ccccc2nc2ccccc12)c1cc2ccccc2cc1O`, the inhibition was 10%.
In the case of `COc1ccc(NS(=O)(=O)c2cc(NC(=O)CC(=O)c3ccc([N+](=O)[O-])cc3)ccc2C)cc1` it was 25%.

The record behind these values is PubChem BioAssay AID588649 (The Scripps Research Institute Molecular Screening Center, 2011).
